Data published in publication PMC9911399, “Two distinct binding modes provide the RNA-binding protein RbFox with extraordinary sequence specificity”.
Substitutions are numbered along the chain they refer to; changes in the protein carry UniProt numbers. In all, about 16,000 sequences were measured (“ka relative to ugcaugu”: median about 0.096, highest 2% from about 0.35 on). This is one part of a sample in which the highest values are shown more often than they occur.

T1: RBFOX1 RRM RbFoxmut (Fox-RRM*) (Homo sapiens, UniProt Q9NWB1 109-208, R118D;E147R;N151S;E152T)
T1 sequence: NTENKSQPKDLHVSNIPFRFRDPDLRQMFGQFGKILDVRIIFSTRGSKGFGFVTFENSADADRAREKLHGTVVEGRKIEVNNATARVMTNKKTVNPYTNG

B1: AAGUUAU (DNA:RNA)
RNA: GGGAGACCGGAAUUCAGAUUGUCCAAGUUAUUUAAAUCCCGUCGUAGCCACCA
DNA 1: CAATCTGAATTCCGGTCTCCC
DNA 2: TGGTGGCTACGACGGGATT
B2: GUUUCAU (DNA:RNA)
RNA: B1 RNA with A25G, A26U, G27U, U29C
DNA 1: CAATCTGAATTCCGGTCTCCC
DNA 2: TGGTGGCTACGACGGGATT
B3: UAGCAGU (DNA:RNA)
RNA: B1 RNA with A25U, U28C, U29A, A30G
DNA 1: CAATCTGAATTCCGGTCTCCC
DNA 2: TGGTGGCTACGACGGGATT
B4: CGUACCU (DNA:RNA)
RNA: B1 RNA with A25C, A26G, G27U, U28A, U29C, A30C
DNA 1: CAATCTGAATTCCGGTCTCCC
DNA 2: TGGTGGCTACGACGGGATT
B5: AGAUGGU (DNA:RNA)
RNA: B1 RNA with A26G, G27A, U29G, A30G
DNA 1: CAATCTGAATTCCGGTCTCCC
DNA 2: TGGTGGCTACGACGGGATT
B6: AGCAUUG (DNA:RNA)
RNA: B1 RNA with A26G, G27C, U28A, A30U, U31G
DNA 1: CAATCTGAATTCCGGTCTCCC
DNA 2: TGGTGGCTACGACGGGATT
B7: AGCAUGU (DNA:RNA)
RNA: B1 RNA with A26G, G27C, U28A, A30G
DNA 1: CAATCTGAATTCCGGTCTCCC
DNA 2: TGGTGGCTACGACGGGATT
B8: UAGCAUA (DNA:RNA)
RNA: B1 RNA with A25U, U28C, U29A, A30U, U31A
DNA 1: CAATCTGAATTCCGGTCTCCC
DNA 2: TGGTGGCTACGACGGGATT
B9: AGCAUGG (DNA:RNA)
RNA: B1 RNA with A26G, G27C, U28A, A30G, U31G
DNA 1: CAATCTGAATTCCGGTCTCCC
DNA 2: TGGTGGCTACGACGGGATT
B10: AUGUUGG (DNA:RNA)
RNA: B1 RNA with A26U, A30G, U31G
DNA 1: CAATCTGAATTCCGGTCTCCC
DNA 2: TGGTGGCTACGACGGGATT
B11: ACCAUGG (DNA:RNA)
RNA: B1 RNA with A26C, G27C, U28A, A30G, U31G
DNA 1: CAATCTGAATTCCGGTCTCCC
DNA 2: TGGTGGCTACGACGGGATT
B12: UAGCAUC (DNA:RNA)
RNA: B1 RNA with A25U, U28C, U29A, A30U, U31C
DNA 1: CAATCTGAATTCCGGTCTCCC
DNA 2: TGGTGGCTACGACGGGATT
B13: AUGGUUG (DNA:RNA)
RNA: B1 RNA with A26U, U28G, A30U, U31G
DNA 1: CAATCTGAATTCCGGTCTCCC
DNA 2: TGGTGGCTACGACGGGATT
B14: AGCCAUG (DNA:RNA)
RNA: B1 RNA with A26G, G27C, U28C, U29A, A30U, U31G
DNA 1: CAATCTGAATTCCGGTCTCCC
DNA 2: TGGTGGCTACGACGGGATT
B15: UAGCAUG (DNA:RNA)
RNA: B1 RNA with A25U, U28C, U29A, A30U, U31G
DNA 1: CAATCTGAATTCCGGTCTCCC
DNA 2: TGGTGGCTACGACGGGATT
B16: AGCAUAU (DNA:RNA)
RNA: B1 RNA with A26G, G27C, U28A
DNA 1: CAATCTGAATTCCGGTCTCCC
DNA 2: TGGTGGCTACGACGGGATT
B17: AUUCCUA (DNA:RNA)
RNA: B1 RNA with A26U, G27U, U28C, U29C, A30U, U31A
DNA 1: CAATCTGAATTCCGGTCTCCC
DNA 2: TGGTGGCTACGACGGGATT
B18: ACGGGGG (DNA:RNA)
RNA: B1 RNA with A26C, U28G, U29G, A30G, U31G
DNA 1: CAATCTGAATTCCGGTCTCCC
DNA 2: TGGTGGCTACGACGGGATT
B19: UCCUCGU (DNA:RNA)
RNA: B1 RNA with A25U, A26C, G27C, U29C, A30G
DNA 1: CAATCTGAATTCCGGTCTCCC
DNA 2: TGGTGGCTACGACGGGATT
B20: GUACUCA (DNA:RNA)
RNA: B1 RNA with A25G, A26U, G27A, U28C, A30C, U31A
DNA 1: CAATCTGAATTCCGGTCTCCC
DNA 2: TGGTGGCTACGACGGGATT
B21: CACUACA (DNA:RNA)
RNA: B1 RNA with A25C, G27C, U29A, A30C, U31A
DNA 1: CAATCTGAATTCCGGTCTCCC
DNA 2: TGGTGGCTACGACGGGATT
B22: UUAGGGA (DNA:RNA)
RNA: GGGAGACCGGAAUUCAGAUUGUCCUUAGGGAUUAAAUCCCGUCGUAGCCACCA
DNA 1: CAATCTGAATTCCGGTCTCCC
DNA 2: TGGTGGCTACGACGGGATT
B23: AGCCGCU (DNA:RNA)
RNA: B1 RNA with A26G, G27C, U28C, U29G, A30C
DNA 1: CAATCTGAATTCCGGTCTCCC
DNA 2: TGGTGGCTACGACGGGATT
B24: GCUCAAC (DNA:RNA)
RNA: B1 RNA with A25G, A26C, G27U, U28C, U29A, U31C
DNA 1: CAATCTGAATTCCGGTCTCCC
DNA 2: TGGTGGCTACGACGGGATT
B25: UCGCGAA (DNA:RNA)
RNA: B22 RNA with U26C, A27G, G28C, G30A
DNA 1: CAATCTGAATTCCGGTCTCCC
DNA 2: TGGTGGCTACGACGGGATT
B26: UGACUUG (DNA:RNA)
RNA: B22 RNA with U26G, G28C, G29U, G30U, A31G
DNA 1: CAATCTGAATTCCGGTCTCCC
DNA 2: TGGTGGCTACGACGGGATT
B27: AUCCGCU (DNA:RNA)
RNA: B1 RNA with A26U, G27C, U28C, U29G, A30C
DNA 1: CAATCTGAATTCCGGTCTCCC
DNA 2: TGGTGGCTACGACGGGATT
B28: AAGCAUC (DNA:RNA)
RNA: B1 RNA with U28C, U29A, A30U, U31C
DNA 1: CAATCTGAATTCCGGTCTCCC
DNA 2: TGGTGGCTACGACGGGATT
B29: AAGCAUA (DNA:RNA)
RNA: B1 RNA with U28C, U29A, A30U, U31A
DNA 1: CAATCTGAATTCCGGTCTCCC
DNA 2: TGGTGGCTACGACGGGATT
B30: AAGCAUG (DNA:RNA)
RNA: B1 RNA with U28C, U29A, A30U, U31G
DNA 1: CAATCTGAATTCCGGTCTCCC
DNA 2: TGGTGGCTACGACGGGATT
B31: CGAUGCA (DNA:RNA)
RNA: B22 RNA with U25C, U26G, G28U, G30C
DNA 1: CAATCTGAATTCCGGTCTCCC
DNA 2: TGGTGGCTACGACGGGATT
B32: GCAUCCC (DNA:RNA)
RNA: B1 RNA with A25G, A26C, G27A, U29C, A30C, U31C
DNA 1: CAATCTGAATTCCGGTCTCCC
DNA 2: TGGTGGCTACGACGGGATT
B33: GCAUUAA (DNA:RNA)
RNA: B1 RNA with A25G, A26C, G27A, U31A
DNA 1: CAATCTGAATTCCGGTCTCCC
DNA 2: TGGTGGCTACGACGGGATT
B34: ACAUGCG (DNA:RNA)
RNA: B1 RNA with A26C, G27A, U29G, A30C, U31G
DNA 1: CAATCTGAATTCCGGTCTCCC
DNA 2: TGGTGGCTACGACGGGATT
B35: GAUUGCA (DNA:RNA)
RNA: B1 RNA with A25G, G27U, U29G, A30C, U31A
DNA 1: CAATCTGAATTCCGGTCTCCC
DNA 2: TGGTGGCTACGACGGGATT
B36: GCCUGCC (DNA:RNA)
RNA: B1 RNA with A25G, A26C, G27C, U29G, A30C, U31C
DNA 1: CAATCTGAATTCCGGTCTCCC
DNA 2: TGGTGGCTACGACGGGATT
B37: GCAUGCG (DNA:RNA)
RNA: B22 RNA with U25G, U26C, G28U, G30C, A31G
DNA 1: CAATCTGAATTCCGGTCTCCC
DNA 2: TGGTGGCTACGACGGGATT
B38: CCAUGCC (DNA:RNA)
RNA: B22 RNA with U25C, U26C, G28U, G30C, A31C
DNA 1: CAATCTGAATTCCGGTCTCCC
DNA 2: TGGTGGCTACGACGGGATT
B39: GCAUGCA (DNA:RNA)
RNA: B22 RNA with U25G, U26C, G28U, G30C
DNA 1: CAATCTGAATTCCGGTCTCCC
DNA 2: TGGTGGCTACGACGGGATT
B40: GCAUGCC (DNA:RNA)
RNA: B22 RNA with U25G, U26C, G28U, G30C, A31C
DNA 1: CAATCTGAATTCCGGTCTCCC
DNA 2: TGGTGGCTACGACGGGATT
B41: GAAUGCA (DNA:RNA)
RNA: B22 RNA with U25G, U26A, G28U, G30C
DNA 1: CAATCTGAATTCCGGTCTCCC
DNA 2: TGGTGGCTACGACGGGATT
B42: GUCCGCA (DNA:RNA)
RNA: B22 RNA with U25G, A27C, G28C, G30C
DNA 1: CAATCTGAATTCCGGTCTCCC
DNA 2: TGGTGGCTACGACGGGATT

biological target: T1, RBFOX1 RRM RbFoxmut (Fox-RRM*); test: EMSA; HiTS-Eq, 1 nM pool, 10 min; buffer printed only for the single-RNA assays: 10 mM Tris pH 7.5, 150 mM NaCl, 3.4 mM EDTA, 0.001% NP-40, 30 C; settings: tags: His6 N-terminal (pET28a); label: 5' 32P
Outline: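 Purified RbFox RRM, wild type or mutant, was incubated for 10 min in 50 µL with 1 nM of a 5′-radiolabelled RNA pool carrying 7 randomized nucleotides, whose flanks were annealed to DNA oligonucleotides, over a series of increasing protein concentrations. Unbound RNA was resolved on 8% native PAGE, cut out, reverse-transcribed, barcoded by PCR and sequenced on an Illumina HiSeq 2500. Relative association constants were derived from changes in read counts for each RNA species versus the control reaction and normalised to the cognate motif.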

Row | Binder | binding signal
1 | B1 | 0.118 KA relative to UGCAUGU
2 | B2 | 0.132 KA relative to UGCAUGU
3 | B3 | 0.0735 KA relative to UGCAUGU
4 | B4 | 0.099 KA relative to UGCAUGU
5 | B5 | 0.117 KA relative to UGCAUGU
6 | B6 | 0.2 KA relative to UGCAUGU
7 | B7 | 0.713 KA relative to UGCAUGU
8 | B8 | 0.0997 KA relative to UGCAUGU
9 | B9 | 0.538 KA relative to UGCAUGU
10 | B10 | 0.123 KA relative to UGCAUGU
11 | B11 | 0.0839 KA relative to UGCAUGU
12 | B12 | 0.266 KA relative to UGCAUGU
13 | B13 | 0.48 KA relative to UGCAUGU
14 | B14 | 0.163 KA relative to UGCAUGU
15 | B15 | 0.819 KA relative to UGCAUGU
16 | B16 | 0.133 KA relative to UGCAUGU
17 | B17 | 0.098 KA relative to UGCAUGU
18 | B18 | 0.118 KA relative to UGCAUGU
19 | B19 | 0.124 KA relative to UGCAUGU
20 | B20 | 0.095 KA relative to UGCAUGU
21 | B21 | 0.13 KA relative to UGCAUGU

Row | Binder | binding signal
22 | B22 | 0.0529 KA relative to UGCAUGU
23 | B23 | 0.0799 KA relative to UGCAUGU
24 | B24 | 0.0746 KA relative to UGCAUGU
25 | B25 | 0.105 KA relative to UGCAUGU
26 | B26 | 0.272 KA relative to UGCAUGU
27 | B27 | 0.121 KA relative to UGCAUGU
28 | B28 | 0.196 KA relative to UGCAUGU
29 | B29 | 0.0958 KA relative to UGCAUGU
30 | B30 | 0.715 KA relative to UGCAUGU
31 | B31 | 0.158 KA relative to UGCAUGU
32 | B32 | 0.142 KA relative to UGCAUGU
33 | B33 | 0.141 KA relative to UGCAUGU
34 | B34 | 0.139 KA relative to UGCAUGU
35 | B35 | 0.171 KA relative to UGCAUGU
36 | B36 | 0.176 KA relative to UGCAUGU
37 | B37 | 0.872 KA relative to UGCAUGU
38 | B38 | 0.19 KA relative to UGCAUGU
39 | B39 | 0.828 KA relative to UGCAUGU
40 | B40 | 0.651 KA relative to UGCAUGU
41 | B41 | 1.03 KA relative to UGCAUGU
42 | B42 | 0.107 KA relative to UGCAUGU
